What all share (assay): NCI-60 one-dose screen, 48 h (100 = growth as untreated, 0 = no growth, -100 = all killed)
Common to all, as to settings: 10 µM unless noted

Experiment [1] has as its system SR leukemia.
Experiment [2] has as its system OVCAR-8 ovarian.
Experiment [3] deals with OVCAR-5 ovarian.
Experiment [4] deals with OVCAR-4 ovarian.
Experiment [5] deals with SK-OV-3 ovarian.
The subject of experiment [6] is IGROV1 ovarian.
The subject of experiment [7] is OVCAR-3 ovarian.
Experiment [8] relates to HS 578T breast.
Experiment [9] deals with NCI/ADR-RES ovarian.

In PubChem BioAssay (NCI) one finds growth data, which are given here for 19 compounds.

This is part of a sample that, as a whole, favours compounds with a hit. Of some 83,000 tested, about 20% had one in any assay.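 Each cell line was grown in a 96-well plate and treated with one concentration of compound for 48 hours. Values below 10 were considered active.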 Unmarked numbers belong to inactive results. The source made the active and inactive calls.

Consider `COc1ccc(C(=O)Nc2ncc(Cc3ccc(Cl)cc3)s2)cc1`, for which the growth in [1] is 5.82% (active); in experiment [2] it was 25.7%; in [3] it was 30.2%; in experiment [4] it was 49.1%; in experiment [5], 40%; in [6] it was 14.4%. For the same compound, the growth in experiment [7] was -16.2% (active); in experiment [8] it was 18.2%; in [9] it was 9.45% (active).

Regarding `O=C(NCc1ccc(Cn2c(=O)sn(-c3ccccc3)c2=O)cc1)OCc1ccc2cccc(O)c2n1`, the growth in experiment [1] is -11.3% (active); in experiment [2], -0.135% (active); in experiment [3], -61.2% (active); in [4] it was -33.6% (active); in [5], 75.8%; in experiment [6] it was -76.5% (active). The results for the growth in experiment [7], in experiment [8] and in [9] were -87.1% (active), -1.39% (active) and -28.1% (active), respectively.

In the case of `O=C(/C=C/c1ccccc1Cl)c1cccc(OCCCCOc2cccc(C(=O)/C=C/c3ccccc3Cl)c2)c1`, the growth was 81% in experiment [1]; 99.9% in experiment [2]; 101% in [3]; 106% in experiment [4]; 100% in experiment [5]; 92.8% in [6]. The growth in experiment [7] was 112%; in experiment [8] it was 106%; in [9], 103%.

Take `COC(=O)c1ccc2c(c1)c1c(C)c3cnccc3c(C)c1n2C`: the growth in experiment [1] is 18.2%; in experiment [2], 0.0639% (active); in experiment [3] it was -33.3% (active); in experiment [5] it was -15.3% (active); in experiment [6], -33.1% (active); in experiment [7] it was -26% (active). The growth was -15% (active) in [8] and -25% (active) in experiment [9].

For the compound `CSc1ccc(N2C(=N)C(=S)N(c3ccc(C)cc3)C2=O)cc1`, the growth in [1] was 80.3%; in experiment [2] it was 96.1%; in experiment [3], 89%; in experiment [4] it was 96.4%; in experiment [5] it was 81.1%; in experiment [6] it was 103%. In addition, the values for the growth in experiment [7], in [8] and in experiment [9] were 105%, 96% and 106%, respectively.

For `O=C(CSc1nnnn1-c1ccccc1)Nc1ccc(Oc2ccccc2)cc1`, the growth in experiment [1] was 7.48% (active); in experiment [2], 97.3%; in experiment [3] it was 92.2%; in experiment [4] it was 101%; in experiment [5], 102%; in experiment [6], 61.9%. Also, the growth was 100% in [7], 99.2% in [8] and 96.7% in experiment [9].

Consider `Cc1cn(C)cn1`, for which the growth in [1] was 99.4%; in [2], 106%; in experiment [3], 102%; in experiment [4], 100%; in experiment [5], 120%; in experiment [6], 117%. Further, the figures for the growth in experiment [7], in experiment [8] and in experiment [9] were 108%, 138% and 109%, respectively.

As to `Oc1c(I)cc(I)cc1CN(Cc1ccccn1)Cc1ccccn1`, the growth in experiment [1] was 9.92% (active); in [2], 10.1%; in experiment [3], 55.1%; in experiment [4] it was 26.4%; in experiment [5], 25.8%; in experiment [6] it was 15.3%. The figures for the growth in experiment [7] and in experiment [8] were 30.8% and 38.9%, respectively.

Take `CCN(CC)c1ccc(-c2cc(-c3cc(OC)c(OC)c(OC)c3)nc(N3CCC(O)CC3)c2C#N)cc1`: the growth in experiment [1] is 12%; in experiment [2], 10.6%; in experiment [3], 2.43% (active); in experiment [4] it was 40.5%; in experiment [5], -5.1% (active); in experiment [6], 2.12% (active). Also, the growth in [7] was -58.6% (active); in experiment [8], -13.8% (active); in [9] it was 5.08% (active).

Turning to `O=C(Nc1ccccc1O)c1ccc(CNc2ccnc(C(F)(F)F)c2)cc1`, the growth is 24.3% in [1]; 38.8% in experiment [2]; 76.6% in experiment [3]; 52.5% in experiment [4]; 58.6% in experiment [5]; 59.9% in [6]. The results for the growth in experiment [7], in [8] and in experiment [9] were 76.2%, 50% and 18.4%, respectively.

With `CCCC(O)Cn1ncc(C(=O)OCC)c1NC(=O)NCc1cccc(C(F)(F)F)c1` (stereo not given), the growth in [1] is 76.1%; in experiment [2], 102%; in [4] it was 104%; in experiment [5] it was 84.8%; in experiment [6], 83.8%; in experiment [7], 100%. Besides, the growth in [8] was 107%; in experiment [9], 86.4%.

`Cc1nc(N/N=C/c2cn(-c3ccccc3)nc2-c2cc3ccccc3oc2=O)sc1N=Nc1ccccc1`: the growth in experiment [1] is 29.9%; in experiment [2] it was 103%; in [4] it was 85.4%; in [5], 109%; in [6], 89.1%; in experiment [7], 92.1%. Moreover, the growth in experiment [8] is 90.2%; in [9], 88%.

As to `CCC(C)(C)c1ccc(Nc2ccc(Nc3ccc(C(C)(C)CC)cc3)cc2)cc1`, the growth in experiment [1] is 87.7%; in [2], 87.7%; in experiment [3], 93.8%; in experiment [4], 89.2%; in [5] it was 89.7%; in experiment [6], 95.3%. Also, the values for the growth in experiment [7] and in [9] were 89.9% and 91.7%, respectively.

For the compound `Cc1nc2sc(C(=O)Nc3cccc4ccccc34)c(N)c2cc1C(=O)c1ccccc1`, the growth in experiment [1] is 7.17% (active); in [2], 23.7%; in experiment [3] it was 32.3%; in [4], 51.8%; in experiment [5] it was 39.7%; in experiment [6] it was 24.8%. Moreover, the growth is -26.4% (active) in experiment [7], 11.9% in [8] and 12.9% in experiment [9].

Turning to `CCOC(=O)c1c(C)nc2ccccc2c1/C=C/c1ccc(F)cc1`, the growth in experiment [1] is 56.3%; in experiment [2], 70.4%; in experiment [3] it was 93.1%; in [4] it was 64.2%; in [5] it was 87.6%; in experiment [6] it was 66.6%. Further, the growth in [7] was 80.8%; in [8] it was 96.3%; in [9] it was 41.2%.

In the case of `CCCCNC(=O)c1ccc2c(c1)nc(-c1ccccc1)n2C1CCCCC1`, the growth in [1] is 69.2%; in experiment [2], 102%; in [3], 102%; in experiment [4], 102%; in [5] it was 48.4%; in [6] it was 109%. Moreover, the growth in experiment [7] is 115%; in experiment [8] it was 110%; in [9] it was 98%.

In the case of `O=S(=O)(NCCNc1nccc(-c2c(-c3ccc(F)c(O)c3)nc3sccn23)n1)c1ccc(Cl)cc1`, the growth in experiment [1] was 9.79% (active); in [2] it was 22.3%; in experiment [3], 93.1%; in [4], 32.5%; in experiment [5], 39.3%; in experiment [6] it was 30.3%. The growth in [7] is 45.4%; in experiment [8], 31.4%; in experiment [9] it was 28.5%.

For `CN1C(=O)/C(=C/c2ccc(C(=O)Nc3ncc(Cc4cc(Cl)ccc4Cl)s3)cc2)SC1=S`, the growth is 63.9% in experiment [1]; 80.8% in [2]; 70.7% in [3]; 57% in [4]; 71.1% in [5]; 56.9% in [6]. Besides, the growth in experiment [7] was 80.1%; in experiment [8], 80.9%.

For `CS(=O)(=O)c1ccc(-c2nc3ccccc3n2CC(=O)N/N=C/c2ccccc2)cc1`, the growth was 99.1% in experiment [1]; 112% in [2]; 98.5% in experiment [3]; 116% in experiment [4]; 93.2% in experiment [5]; 99.7% in experiment [6]. Moreover, the growth in experiment [7] is 105%; in [8] it was 102%; in [9] it was 105%.
